From PubChem BioAssay
Calls of active or inactive are those of the source.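 The calls were made as follows, unless noted: active = normalized viability below 100% at a tested concentration; inactive = the rest.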

What was measured:
[1] = sensitizers of A549 cells to miR-34 induction, primary screen, imaging, A549 dox-inducible miR-34, nuclei and caspase counts (AID 1347080;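 active = compounds whose cell count with miR-34 switched on is under 0.7 times the count with it off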); conditions: A549 miR-34 inducible, Hoechst nuclei count, 48 h
[2] = survival rescue of mitochondrial mutant cells in low glucose, primary screen, MELAS cybrids, Rieske KO mouse fibroblasts, CellTiter-Glo (AID 1508586;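 active = mean z-score across replicates of 1.96 or higher in either the MELAS or the Rieske mutant cell line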;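 also: z relative to plate mean and SD of compound and empty wells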)
[3] = ovarian cancer cell viability with rucaparib, profiling panel, oncology-focused library, rucaparib conditional (AID 1508598); conditions: patient-derived ovarian cancer cells, CellTiter-Glo viability, 144 h, stronger effect = lower value
[4] = stronger effect = lower value, cell number ratio, induced over uninduced
[5] = measured here: relative caspase fold change +Dox/-Dox
[6] = measured here: total cells with miR-34 induction, stronger effect = lower value
[7] = measured here: total cells without miR-34 induction
[8] = MELAS cybrid survival, CellTiter-Glo 48 h, stronger effect = higher value
[9] = Rieske KO mouse fibroblast survival, CellTiter-Glo 72 h
[10] = at 0.000305 µM, OCI-C5x cells, with rucaparib 10 µM, 100% = cells with rucaparib alone
[11] = at 0.000305 µM, OCI-C5x cells, without rucaparib
[12] = at 0.000305 µM, OCI-P5x cells, with rucaparib 20 µM, 100% = cells with rucaparib alone
[13] = at 0.000305 µM, OCI-P5x cells, without rucaparib
[14] = at 0.00122 µM, OCI-C5x cells, with rucaparib 10 µM, 100% = cells with rucaparib alone
[15] = at 0.00122 µM, OCI-C5x cells, without rucaparib
[16] = at 0.00122 µM, OCI-P5x cells, with rucaparib 20 µM, 100% = cells with rucaparib alone
[17] = at 0.00122 µM, OCI-P5x cells, without rucaparib
[18] = at 0.00488 µM, OCI-C5x cells, with rucaparib 10 µM, 100% = cells with rucaparib alone
[19] = at 0.00488 µM, OCI-C5x cells, without rucaparib
[20] = at 0.00488 µM, OCI-P5x cells, with rucaparib 20 µM, 100% = cells with rucaparib alone
[21] = at 0.00488 µM, OCI-P5x cells, without rucaparib
[22] = at 0.0195 µM, OCI-C5x cells, with rucaparib 10 µM, 100% = cells with rucaparib alone
[23] = at 0.0195 µM, OCI-C5x cells, without rucaparib
[24] = at 0.0195 µM, OCI-P5x cells, with rucaparib 20 µM, 100% = cells with rucaparib alone
[25] = at 0.0195 µM, OCI-P5x cells, without rucaparib
[26] = at 0.0781 µM, OCI-C5x cells, with rucaparib 10 µM, 100% = cells with rucaparib alone
[27] = at 0.0781 µM, OCI-C5x cells, without rucaparib
[28] = at 0.0781 µM, OCI-P5x cells, with rucaparib 20 µM, 100% = cells with rucaparib alone
[29] = at 0.0781 µM, OCI-P5x cells, without rucaparib
[30] = at 0.313 µM, OCI-C5x cells, with rucaparib 10 µM, 100% = cells with rucaparib alone
[31] = at 0.313 µM, OCI-C5x cells, without rucaparib
[32] = at 0.313 µM, OCI-P5x cells, with rucaparib 20 µM, 100% = cells with rucaparib alone
[33] = at 0.313 µM, OCI-P5x cells, without rucaparib
[34] = at 1.25 µM, OCI-C5x cells, with rucaparib 10 µM, 100% = cells with rucaparib alone
[35] = at 1.25 µM, OCI-C5x cells, without rucaparib
[36] = at 1.25 µM, OCI-P5x cells, with rucaparib 20 µM, 100% = cells with rucaparib alone
[37] = at 1.25 µM, OCI-P5x cells, without rucaparib
[38] = at 5 µM, OCI-C5x cells, with rucaparib 10 µM, 100% = cells with rucaparib alone
[39] = at 5 µM, OCI-C5x cells, without rucaparib
[40] = at 5 µM, OCI-P5x cells, with rucaparib 20 µM, 100% = cells with rucaparib alone
[41] = at 5 µM, OCI-P5x cells, without rucaparib

CN(CC(=O)N(Cc1ccc(C2CCCCC2)cc1)c1ccc(C(=O)O)cc1)S(=O)(=O)c1c(F)c(F)c(F)c(F)c1F
inactive: fold change [1, 4] 0.95 | z-score [2, 8] 1.94 | viability [3, 10] 114% | viability [3, 11] 111% | viability [3, 13] 102% | viability [3, 14] 115% | viability [3, 15] 111% | viability [3, 17] 102% | viability [3, 18] 119% | viability [3, 19] 111% | viability [3, 22] 118% | viability [3, 23] 112% | viability [3, 26] 126% | viability [3, 27] 116% | viability [3, 30] 115% | viability [3, 31] 111% | viability [3, 34] 114% | viability [3, 35] 107%
4130: cell count [1, 7]
active: viability [3, 12] 97.3% | viability [3, 16] 96% | viability [3, 20] 92.6% | viability [3, 21] 97.4% | viability [3, 24] 97.6% | viability [3, 25] 95.6% | viability [3, 28] 93.1% | viability [3, 29] 94.2% | viability [3, 32] 94.9% | viability [3, 33] 95.1% | viability [3, 36] 8.63% | viability [3, 37] 75.3% | viability [3, 38] 3.43% | viability [3, 39] 2.98% | viability [3, 40] 0.394% | viability [3, 41] 0.691%
3920: cell count [1, 6]
0.314: fold change [1, 5]
0.483: z-score [2, 9]

Cc1cc(C)c(-c2csc(NC(=O)c3ccccc3)n2)c(C)c1
4340: cell count [1, 7]
3610: cell count [1, 6]
inactive: fold change [1, 4] 0.83 | z-score [2, 8] -0.374 | viability [3, 11] 101% | viability [3, 12] 104% | viability [3, 14] 113% | viability [3, 16] 101% | viability [3, 17] 104% | viability [3, 18] 108% | viability [3, 19] 107% | viability [3, 20] 103% | viability [3, 21] 104% | viability [3, 22] 104% | viability [3, 24] 103% | viability [3, 25] 105% | viability [3, 26] 111% | viability [3, 27] 105% | viability [3, 28] 105% | viability [3, 29] 102% | viability [3, 30] 111% | viability [3, 31] 103% | viability [3, 32] 104% | viability [3, 33] 101% | viability [3, 34] 113% | viability [3, 35] 104% | viability [3, 36] 103% | viability [3, 39] 113%
active: viability [3, 10] 97.8% | viability [3, 13] 97.3% | viability [3, 15] 97.2% | viability [3, 23] 96.2% | viability [3, 37] 100% | viability [3, 38] 99.6% | viability [3, 40] 86.6% | viability [3, 41] 95.6%
0.759: fold change [1, 5]
0.994: z-score [2, 9]

CC(=O)O[C@@]1(C(C)=O)CC[C@H]2[C@@H]3C=C(C)C4=CC(=O)CC[C@]4(C)[C@@H]3CC[C@@]21C
inactive: fold change [1, 4] 0.871 | z-score [2, 8] -0.515 | viability [3, 11] 104% | viability [3, 13] 104% | viability [3, 14] 107% | viability [3, 17] 100% | viability [3, 18] 102% | viability [3, 19] 101% | viability [3, 22] 100% | viability [3, 28] 100% | viability [3, 29] 100% | viability [3, 30] 116% | viability [3, 34] 116% | viability [3, 38] 111%
0.828: fold change [1, 5]
0.339: z-score [2, 9]
7070: cell count [1, 7]
6160: cell count [1, 6]
active: viability [3, 10] 94.9% | viability [3, 12] 96.4% | viability [3, 15] 97.6% | viability [3, 16] 99.8% | viability [3, 20] 99.9% | viability [3, 21] 96.3% | viability [3, 23] 99.3% | viability [3, 24] 96.9% | viability [3, 25] 93.1% | viability [3, 26] 98.1% | viability [3, 27] 94.7% | viability [3, 31] 90.3% | viability [3, 32] 92.2% | viability [3, 33] 89.7% | viability [3, 35] 92.1% | viability [3, 36] 89.9% | viability [3, 37] 82.2% | viability [3, 39] 93.9% | viability [3, 40] 84.5% | viability [3, 41] 82.1%

CC(=CC(=O)Nc1ccccc1C(=O)O)c1ccc2ccccc2c1
1.42: fold change [1, 5]
7300: cell count [1, 6]
inactive: fold change [1, 4] 0.983 | z-score [2, 8] -0.436
7430: cell count [1, 7]
0.934: z-score [2, 9]

CCOC(=O)c1[nH]c2cc(Cl)ccc2c1C(C(=O)NC(C)(C)C)N(C=O)Cc1ccc(Cl)cc1 (stereo not drawn)
inactive: fold change [1, 4] 0.989 | z-score [2, 8] -0.405 | viability [3, 10] 118% | viability [3, 11] 105% | viability [3, 14] 112% | viability [3, 15] 113% | viability [3, 18] 113% | viability [3, 19] 104% | viability [3, 22] 110% | viability [3, 23] 116% | viability [3, 26] 114% | viability [3, 27] 102% | viability [3, 29] 103% | viability [3, 30] 108% | viability [3, 31] 106% | viability [3, 34] 111% | viability [3, 35] 105% | viability [3, 36] 103% | viability [3, 37] 102% | viability [3, 38] 116% | viability [3, 39] 120% | viability [3, 41] 101%
0.584: fold change [1, 5]
-1.07: z-score [2, 9]
active: viability [3, 12] 75.1% | viability [3, 13] 82% | viability [3, 16] 66.5% | viability [3, 17] 73% | viability [3, 20] 67.1% | viability [3, 21] 64.8% | viability [3, 24] 69.4% | viability [3, 25] 63.9% | viability [3, 28] 96.7% | viability [3, 32] 99.6% | viability [3, 33] 99.6% | viability [3, 40] 62%
2780: cell count [1, 7]
2750: cell count [1, 6]
